Reference: PMC12431657, “Discovery and mechanistic insights of dibenzoylmethane as a broad spectrum inhibitor of coronavirus” (PLOS Pathogens, 2025)
Like-named read-outs stand apart in the source and are kept apart here. The campaign covered roughly 3,300 compounds. About 95 (3%) showed an effect of 50% or more. Shown is part of a subset that was picked to be rich in strong results.

Test system: HCoV-229E
Set-up: species or system Huh-7; HTS, protection from HCoV-229E induced cell death, luminescent cell viability (CellCounting-Lite 2.0), inhibition rate
Conditions: 24 h post infection, 1 h compound pre-incubation, 10 µM, inhibitor

Row | Compound | 229E Inhibition rate | 229E Inhibition rate (229E Inhibition rate, 24 h)
1 | COc1cc2c(c(OC)c1OC)-c1c(cc(OC)c(OC)c1OC)C[C@H](C)[C@H](C)C2 [Schisandrin A] | 35.1% | –
2 | CN1CCc2cc3c(c4c2C1Cc1ccccc1-4)OCO3 (stereo not shown) [Roemerine] | 25.9% | –
3 | COc1cc2c(c(OC)c1OC)-c1c(cc3c(c1OC)OCO3)C[C@H](C)[C@H](C)C2 [Gomisin N] | – | 42.9%
4 | C/C=C(\C)C(=O)O[C@@H]1c2cc(OC)c(OC)c(OC)c2-c2c(cc3c(c2OC)OCO3)C[C@H](C)[C@@]1(C)O [Tigloylgomisin P] | 40.2% | –
5 | COc1cc2c(c(OC)c1OC)-c1c(cc3c(c1O)OCO3)C[C@H](C)[C@@H](C)C2 [Gomisin M2] | 19.3% | –
6 | COc1cc2c(cc1OC)-c1c(OC)c(OC)cc3c1[C@H](C2)N(C)CC3 [Glaucine] | 14.2% | –
7 | COc1ccc2c(c1OC)CC1c3c(cc4c(c3-2)OCO4)CCN1C (stereo not shown) [Crebanine] | 62.7% | –
8 | COc1c2c(cc3c1-c1c(cc4c(c1OC)OCO4)C[C@H](C)[C@H](C)C3)OCO2 [Schisandrin C] | 52.7% | –
9 | COc1cc2c(c(OC)c1OC)-c1c(cc3c(c1OC)OCO3)C[C@H](C)[C@@](C)(O)C2 [Schisandrol B] | 7.8% | –
10 | C/C=C(/C)C(=O)O[C@H]1c2cc(OC)c(OC)c(OC)c2-c2c(cc3c(c2OC)OCO3)C[C@H](C)[C@]1(C)O [Schisantherin B] | 54.7% | –
11 | COc1cc2c(c(OC)c1OC)-c1c(cc3c(c1OC)OCO3)C[C@H](C)[C@H](C)C2 [Schisandrin B] | – | 56.2%
12 | C/C=C(/C)C(=O)O[C@H]1c2cc(OC)c(OC)c(OC)c2-c2c(cc(OC)c(OC)c2OC)C[C@H](C)[C@]1(C)O [Angeloylgomisin Q] | 42.2% | –
13 | COC(=O)/C=C/c1ccc(O)cc1 [Methyl p-coumarate] | – | 15.5%
14 | COC(=O)C1=CO[C@@H](O[C@@H]2O[C@H](CO)[C@@H](O)[C@H](O)[C@H]2O)[C@H]2[C@@H]1C=C[C@@]2(O)CO [Gardenoside] | 10.6% | –
15 | CCCCCCCCCCCCCCCC(=O)OC[C@H](CO)OC(=O)CCCCCCCCCCCCCCC [1,2-Dipalmitoyl-sn-glycerol] | 6% | –
16 | COC(=O)C1=CO[C@@H](O[C@@H]2O[C@H](CO)[C@@H](O)[C@H](O)[C@H]2O)[C@@H]2[C@@H](C)CC(=O)[C@]12O [Hastatoside] | 0% | –
17 | C[C@H](CC(=O)O)[C@H]1CC[C@H]2[C@@H]3[C@H](O)C[C@@H]4C[C@H](O)CC[C@]4(C)[C@H]3C[C@H](O)[C@]12C [Norcholic acid] | 0% | –
18 | Cc1cccc(CC(=O)O)c1 [m-Tolylacetic acid] | 18.9% | –
19 | O=C1O[C@H]([C@@H](O)CO)C(O)=C1O [L-Ascorbic acid] | – | 17.7%

Row | Compound | 229E Inhibition rate | 229E Inhibition rate (229E Inhibition rate, 24 h)
20 | OC[C@H]1O[C@H](OC[C@H]2O[C@H](O[C@]3(CO)O[C@H](CO)[C@@H](O)[C@@H]3O)[C@H](O)[C@@H](O)[C@@H]2O)[C@H](O)[C@@H](O)[C@H]1O [Raffinose] | 52.1% | –
21 | OC[C@H]1O[C@@](CO)(O[C@H]2O[C@H](CO[C@@H]3O[C@H](CO)[C@@H](O)[C@H](O)[C@H]3O)[C@@H](O)[C@H](O)[C@H]2O)[C@@H](O)[C@@H]1O [Gentianose] | 0% | –
22 | OC[C@H]1O[C@H](OC[C@H]2O[C@H](OC[C@H]3O[C@H](O[C@]4(CO)O[C@H](CO)[C@@H](O)[C@@H]4O)[C@H](O)[C@@H](O)[C@@H]3O)[C@H](O)[C@@H](O)[C@H]2O)[C@H](O)[C@@H](O)[C@H]1O [Stachyose (tetrahydrate)] | 43.8% | –
23 | C=C(C)[C@@H]1CC[C@]2(C(=O)O[C@@H]3O[C@H](CO[C@@H]4O[C@H](CO)[C@@H](O[C@@H]5O[C@@H](C)[C@H](O)[C@@H](O)[C@H]5O)[C@H](O)[C@H]4O)[C@@H](O)[C@H](O)[C@H]3O)CC[C@]3(C)[C@H](CC[C@@H]4[C@@]5(C)CC[C@H](O[C@@H]6OC[C@H](O)[C@H](O)[C@H]6O[C@@H]6O[C@@H](C)[C@H](O)[C@@H](O)[C@H]6O)[C@@](C)(CO)[C@@H]5CC[C@]43C)[C@@H]12 [Pulchinenoside C] | 12.2% | –
24 | C=C1C(=O)O[C@@H]2C[C@@]3(C)CCCC(=C)[C@@H]3C[C@H]12 [Isoalantolactone] | 20.6% | –
25 | C[C@@H]1C[C@H]2OC(=O)[C@@]3(C)CCC[C@@](C)([C@@H]23)[C@@]1(O)CCc1ccoc1 [Marrubiin] | 59.8% | –
26 | CC1=C2C(=O)O[C@@H](c3ccoc3)[C@]2(C)CCC1 [Fraxinellone] | 13.5% | –
27 | C[C@@H](O)[C@@H](C)O [2,3-Butanediol] | – | 20.3%
28 | O=C(CCCCCCCCc1ccc(O)c(O)c1)c1c(O)cccc1O [Malabaricone C] | 42.8% | –
29 | O=c1c(-c2ccc(O)cc2)coc2cc(O)cc(O)c12 [Genistein] | 17.6% | –
30 | CC(C)=CCc1c(O)cc(O)c2c(=O)cc(-c3ccc(O)cc3)oc12 [Licoflavone C] | 28.1% | –
31 | CC(C)=CCc1c(O)cc(O)c2c(=O)c(-c3ccc(O)cc3)coc12 [Lupiwighteone] | 63.8% | –
32 | CC(C)=CCc1c(-c2ccc(O)cc2O)oc2c(CC=C(C)C)c(O)cc(O)c2c1=O [Mulberrin] | 20.6% | –
33 | CC(C)=CCc1cc(-c2coc3cc(O)cc(O)c3c2=O)cc(O)c1O [Glycyrrhisoflavone] | 62.7% | –
34 | CC(C)=CCc1c(O)ccc(-c2coc3cc(O)cc(O)c3c2=O)c1O [Licoisoflavone A] | 0% | –
35 | COc1cc2c(cc1OC)-c1cc3ccc4c(c3c(=O)n1CC2)OCO4 [8-Oxoepiberberine] | 17.9% | –
36 | O=C(O)C1CCCCN1O (stereo not shown) [N-Hydroxypipecolic acid] | 19% | –
37 | COC(=O)[C@@]1(C)CC[C@]2(C(=O)O)CC[C@]3(C)C(=CC[C@@H]4[C@@]5(C)C[C@H](O)[C@H](O)[C@@](C)(CO)[C@@H]5CC[C@]43C)[C@@H]2C1 [Phytolaccagenin] | 22.3% | –
